Values without a mark were called inactive. For some of these results: Results with a measured potency or affinity are listed apart. Active and inactive are the calls of the source.
Experiments:
[1] = Ebola virus entry assay, green fluorescence channel
[2] = Ebola virus entry assay, blue channel fluorescence
For efficacy in this document: 0% is about no effect.

SMILES | efficacy [1] [%] | outcome [2]
CC(=O)Oc1cc2c(s1)CCN(C(C(=O)C1CC1)c1ccccc1F)C2 (configuration not stated) | 43.8 | inactive
Cc1[nH]cnc1CN1CCc2c(c3ccccc3n2C)C1=O | -10.6 | inactive
C[C@H]1c2cccc(O)c2C(O)=C2C(=O)[C@]3(O)C(O)=C(C(N)=O)C(=O)[C@@H](N(C)C)[C@@H]3[C@@H](O)[C@@H]21 | 76.6 | inactive
CC(C)n1c(/C=C/[C@@H](O)C[C@@H](O)CC(=O)O)c(-c2ccc(F)cc2)c2ccccc21 | 14.5 | inactive
COC(=O)[C@H]1[C@H]2C[C@@H]3c4[nH]c5cc(OC)ccc5c4CCN3C[C@H]2C[C@@H](OC(=O)c2cc(OC)c(OC)c(OC)c2)[C@@H]1OC | 32.6 | inactive
Nc1nc(N)c2nc(-c3ccccc3)c(N)nc2n1 | 17.5 | inactive
CC(=O)O[C@@]12CO[C@@H]1C[C@H](O)[C@@]1(C)C(=O)[C@H](O)C3=C(C)[C@@H](OC(=O)[C@H](O)[C@@H](NC(=O)OC(C)(C)C)c4ccccc4)C[C@@](O)([C@@H](OC(=O)c4ccccc4)[C@H]21)C3(C)C | 57.5 | inactive
N[C@@H]1CONC1=O | -13.4 | inactive
CN(N=O)C(=O)N[C@@H]1[C@@H](O)[C@H](O)[C@@H](CO)O[C@@H]1O | -17.3 | inactive
O=C(O)CCNC(=O)c1ccc(N=Nc2ccc(O)c(C(=O)O)c2)cc1 | -11.9 | inactive
O=P(O)(O)C(O)(Cc1cccnc1)P(=O)(O)O | -17.5 | inactive
